The first test concerns PPARg:RXRa 90nM:30nM, anti-RXR (NR concentration 90 nM, RXRa partner concentration 30 nM). Kind of test: PBM binding z-score (relative to random genomic background probes); higher = stronger binding; sequences stand for … in GC…GCGATTGACAGCGTAGAATGAAGG
The essentials: (§1)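 Custom Agilent 4×180K protein-binding microarrays carried double-stranded probes. Their 34-nt variable regions held direct-repeat seeds, single-nucleotide variants, half-site ablations and random human genomic background sequences. Arrays were incubated 1 h with ligand-free nuclear receptor dimers in PBS pH 7.4, 2% milk, 0.02% Triton X-100, 1 mM DTT, 0.2 mg/mL BSA and 0.4 mg/ml salmon testes DNA. Antibodies against each partner (one per run) detected binding, and scanned fluorescence was regression-normalized. Binding z-scores use random background probes as reference.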
For the sequence CCTAGTGGGTCAGGAGGTCACACACCGGATATGA, the PBM binding z-score amounted to 6.31.

CCTACTGGGCAAAAAAGGTCATTGATGCCGATAA came in with a PBM binding z-score of 1.99.

On to TCTAGTTCGTCACGGAGGTCACACACGACGGGTA, for which the PBM binding z-score was determined as 3.42.

Regarding CCTAGTTGGTCAAGGTCACGCACGCTATAGGTAC, the PBM binding z-score amounted to 3.

Turning to ATATGTAGGTTAGCGGGGGTCATTCAGACTAGGC, the PBM binding z-score was 6.07.

As for CCTAGATGGTCAGGAGGTCACACACCGGATATGA, the PBM binding z-score turned out to be 2.41.

Sequence CCTAGTTGGTCAGGAAGTCACACACCGGATATGA showed a PBM binding z-score of 0.322.

Regarding CGTCAAAGTTAAAGGTAACGTAACAGAAAGCAGC, the PBM binding z-score is 1.65.

As to CCTACTGGGCCATTCAGAGGTCACTGATCATATG, the PBM binding z-score came to 2.14.

Sequence TAGCCTCGGTCATTCAGGGGCCAGTATAGAAAGC came in with a PBM binding z-score of -0.514.

The sequence CAAACTAGGCCAAGGTCAAAGTCGGTTTGTGCCA registered a PBM binding z-score of 5.74.

As for ATCGAAAGGTCGAGTTGAGTATAGAGAAAGGGAA, the PBM binding z-score amounted to 2.07.

In the case of CGTCAAAGTTCAAGGTAAAGTAACAGAAAGCAGC, the PBM binding z-score was 3.89.

The sequence CTATGTAGGTGAAGGGGGTCATTCAGTTTGAAAG registered a PBM binding z-score of 8.98.

As to TCTAGTTGGTCACGGGGGTCACACACGACGGGTA, the PBM binding z-score was found to be 5.65.

For CCTTACGGGTCACTTACAGGTTATAGCATTTGGA, the PBM binding z-score stood at 2.84.

The sequence CCTACTGGGCCATTCAGAGGTCATCGATCATATG returned a PBM binding z-score of 2.37.

In turn, CAAAATAGGTCAAGAGGTCAAAGTCCGCTTCCCG had a PBM binding z-score of 8.11.

TAGCCTAGGTCATGCGGGTCAGTATAGTGTCGGC showed a PBM binding z-score of 2.32.

In the case of GCTTACGGGTCAAAGGTTAAAGCATGAATAGAAT, the PBM binding z-score stood at 10.3.

CGTCCAAGGTCAAAGGTCAGCGAAGAGATGACGG came in with a PBM binding z-score of 9.49.

Take ATCGAAAGGTCGACGAGGTGAGAATACACCGTTT: the PBM binding z-score came out at 2.26.

CGTCCAAGGGCAATGCTAGGTCAGTGAAAGCATT yielded a PBM binding z-score of -0.291.

In the case of GCTTACGGGTCAAAAGTTATAGCATGAATAGAAT, the PBM binding z-score was determined as 6.2.

In turn, CCTACTGGGCCACGAAAGGTGATTGATTCAGTGA returned a PBM binding z-score of 0.958.

With CTATGTAGGTTAAGGGGGTCATTGAGTTTGAAAG, the PBM binding z-score was 8.13.

ATCGAAAGGTCGTGAGGTGAGTTTACAGAAAGGC displayed a PBM binding z-score of 3.05.

For TCTACTTGGTCACGGAGGTCACACACGACGGGTA, the PBM binding z-score is 3.83.

In turn, TCGAGTAGGTTACGGGGGCGTTCAGGGATGAAGA displayed a PBM binding z-score of 3.91.

On to TATACAGGATCAAAGGCCAGAGTACGAATGTCGA, for which the PBM binding z-score is 2.92.

As to CCTAGTTGGTCAAGGTCCCACACGCTATAGGTAC, the PBM binding z-score was determined as 0.409.

Sequence CCCAGTAGGTTACGAGGGGGCATTCAGTGCGAAT gave a PBM binding z-score of 3.59.

In turn, AGAATGGGGTTATTAAGATCAGGGAATTGCGGTC came in with a PBM binding z-score of 2.65.

In turn, ATCGAAAGGTCGTGAAGTGAGTATACAGAAAGGC showed a PBM binding z-score of 2.63.

Turning to GCTGCTAGGTCAGGTTGGTCAGCTAACGGGTACG, the PBM binding z-score was 0.176.

Sequence CCTTACGGGTCACTGACAGCTTATAGCATTTGGA displayed a PBM binding z-score of 3.11.

With AGAATGAGGTTAGCAAAGATCAGGGAAACGCTTG, the PBM binding z-score turned out to be 0.6.

The sequence CCTAGTTGGTCAGGGGGTCACACACCGGATATGA came in with a PBM binding z-score of 4.92.

AGTCGGAGGACAAAGGTCAGAGCTACGCCAGTGA gave a PBM binding z-score of 7.56.

Another test concerns PPARg:RXRa DBDmut IVT, anti-RXR (DBD mutation: RXRa K156A/R161A, NR concentration 270 nM, RXRa partner concentration 90 nM). The description is as above. Put shortly: as §1
The sequence CCTAGTGGGTCAGGAGGTCACACACCGGATATGA displayed a PBM binding z-score of 5.23.

In the case of CCTACTGGGCAAAAAAGGTCATTGATGCCGATAA, the PBM binding z-score is 0.468.

TCTAGTTCGTCACGGAGGTCACACACGACGGGTA: the PBM binding z-score was 1.52.

Regarding CCTAGTTGGTCAAGGTCACGCACGCTATAGGTAC, the PBM binding z-score was determined as 2.54.

The sequence ATATGTAGGTTAGCGGGGGTCATTCAGACTAGGC yielded a PBM binding z-score of 7.07.

CCTAGATGGTCAGGAGGTCACACACCGGATATGA returned a PBM binding z-score of 1.16.

Consider CCTAGTTGGTCAGGAAGTCACACACCGGATATGA, for which the PBM binding z-score stood at 0.63.

CGTCAAAGTTAAAGGTAACGTAACAGAAAGCAGC: the PBM binding z-score was found to be 0.379.

For the sequence CCTACTGGGCCATTCAGAGGTCACTGATCATATG, the PBM binding z-score was 4.42.

Take TAGCCTCGGTCATTCAGGGGCCAGTATAGAAAGC: the PBM binding z-score was -0.712.

Regarding CAAACTAGGCCAAGGTCAAAGTCGGTTTGTGCCA, the PBM binding z-score came to 6.88.

ATCGAAAGGTCGAGTTGAGTATAGAGAAAGGGAA registered a PBM binding z-score of -0.0281.

Turning to CGTCAAAGTTCAAGGTAAAGTAACAGAAAGCAGC, the PBM binding z-score is 0.433.

In the case of CTATGTAGGTGAAGGGGGTCATTCAGTTTGAAAG, the PBM binding z-score was 7.88.

On to TCTAGTTGGTCACGGGGGTCACACACGACGGGTA, for which the PBM binding z-score amounted to 3.49.

Sequence CCTTACGGGTCACTTACAGGTTATAGCATTTGGA came in with a PBM binding z-score of 3.22.

As for CCTACTGGGCCATTCAGAGGTCATCGATCATATG, the PBM binding z-score came to 4.55.

For CAAAATAGGTCAAGAGGTCAAAGTCCGCTTCCCG, the PBM binding z-score stood at 7.42.

Turning to TAGCCTAGGTCATGCGGGTCAGTATAGTGTCGGC, the PBM binding z-score amounted to 2.38.

For the sequence GCTTACGGGTCAAAGGTTAAAGCATGAATAGAAT, the PBM binding z-score is 4.74.

CGTCCAAGGTCAAAGGTCAGCGAAGAGATGACGG registered a PBM binding z-score of 4.17.

In the case of ATCGAAAGGTCGACGAGGTGAGAATACACCGTTT, the PBM binding z-score is 0.716.

With CGTCCAAGGGCAATGCTAGGTCAGTGAAAGCATT, the PBM binding z-score stood at 0.816.

GCTTACGGGTCAAAAGTTATAGCATGAATAGAAT came in with a PBM binding z-score of 3.77.

Sequence CCTACTGGGCCACGAAAGGTGATTGATTCAGTGA displayed a PBM binding z-score of 5.14.

For the sequence CTATGTAGGTTAAGGGGGTCATTGAGTTTGAAAG, the PBM binding z-score turned out to be 7.65.

For the sequence ATCGAAAGGTCGTGAGGTGAGTTTACAGAAAGGC, the PBM binding z-score amounted to 0.311.

Sequence TCTACTTGGTCACGGAGGTCACACACGACGGGTA had a PBM binding z-score of 3.04.

On to TCGAGTAGGTTACGGGGGCGTTCAGGGATGAAGA, for which the PBM binding z-score is 4.48.

Take TATACAGGATCAAAGGCCAGAGTACGAATGTCGA: the PBM binding z-score worked out at 0.256.

On to CCTAGTTGGTCAAGGTCCCACACGCTATAGGTAC, for which the PBM binding z-score was found to be 1.11.

As to CCCAGTAGGTTACGAGGGGGCATTCAGTGCGAAT, the PBM binding z-score is 5.3.

AGAATGGGGTTATTAAGATCAGGGAATTGCGGTC yielded a PBM binding z-score of 3.63.

In the case of ATCGAAAGGTCGTGAAGTGAGTATACAGAAAGGC, the PBM binding z-score worked out at 0.0713.

With GCTGCTAGGTCAGGTTGGTCAGCTAACGGGTACG, the PBM binding z-score was found to be 2.95.

The sequence CCTTACGGGTCACTGACAGCTTATAGCATTTGGA showed a PBM binding z-score of 3.83.

In turn, AGAATGAGGTTAGCAAAGATCAGGGAAACGCTTG had a PBM binding z-score of 2.18.

With CCTAGTTGGTCAGGGGGTCACACACCGGATATGA, the PBM binding z-score came to 1.2.

AGTCGGAGGACAAAGGTCAGAGCTACGCCAGTGA displayed a PBM binding z-score of 0.569.
